# mHTT CaM bind: disrupts binding of mutant huntingtin to calmodulin | inhibition, % at 15 µM | actives 3.6% (n = 190,000) | AlphaScreen His-mHTT/GST-CaM binding, luminescence | AID 1671202 | P42858;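 further: 0% = both proteins with DMSO and 100% = one protein alone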
# Pf apPOL block: Pf-apPOL DNA polymerase inhibition | AID 1794808 | Recombinant Pf-apPOL, molecular beacon fluorescence, 1.5 h | actives 0.25% (n = 210,000) | inhibition, % at 10 µM
# Numbers without * were called inactive; x = no result given; ! = not active in a repeat. An excerpt weighted towards active compounds, which were near 3.6% of everything screened. No stated cut-off is given here; in the data, active means inhibition above about 50%; inactive means the rest.
SMILES,mHTT CaM bind,Pf apPOL block
O=CNC1CCCc2c1[nH]c1ccc(OCc3ccccc3)cc21 (configuration not stated),53*,-2
COc1ccc(-c2ccc(=O)n(C(C)C(=O)Nc3ccc(-c4ccc(=O)[nH]n4)cc3)n2)cc1 (configuration not stated),-12,-13
Cc1ccc(C2CC(c3cccc(C)c3)=NN2C(=O)CN2CCOCC2)cc1 (configuration not stated),85*,-6
NC(=O)CSc1nc2ccccc2nc1SCC(N)=O,-3,-5
CC1CCN(S(=O)(=O)c2ccc3[nH]cc(C(=O)N(C)C4CCCCC4)c(=O)c3c2)CC1,19,2
COc1ccc(-c2nnc(Nc3ccc(CC(N)=O)cc3)c3ccccc23)cc1,26,-18
COc1ccc(N=Cc2ccc(Br)c([N+](=O)[O-])c2)cc1OC,54*,2
FC(F)Oc1ccc(NC2=NCCCCC2)cc1,-9,6
COc1ccc(C2Sc3ccccc3NC3=C2C(=O)c2ccccc23)cc1OC (configuration not stated),69*,3
O=[N+]([O-])C(/C=C(\Cl)[N+](=O)[O-])=C1Nc2ccccc2N1,88*,3
Cc1cc(C)cc(-c2nc3cc(C)ccn3c2NC(=O)C(C)Cl)c1 (configuration not stated),38,0
CCOc1cc(C2C(C#N)=C(N)Oc3n[nH]c(-c4ccccc4)c32)ccc1O (configuration not stated),28,-2
COc1ccc(CNC(=O)c2nc(-c3ccc(C)cc3)n3c2CCCCC3)cc1,54*,-2
Cc1ccc(C(=O)N2CCc3nc4cc(-c5ccccc5)[nH]n4c(=O)c3C2)cc1F,1,0
CSc1cccc(NC(=O)CN2CCC3(CC2)N=C(c2cccc(C)c2)C(=O)N3)c1,70*,5
CCc1nnc(NC(=O)c2cc(OC)c(OC)c(OC)c2Br)s1,6,80*
COC(=O)c1cc(NC(=O)C=Cc2ccc(OC)c(OC)c2Cl)ccc1N1CCOCC1,x,-2
O=C(Cn1c(-c2ccccc2Cl)nc2ccccc2c1=O)Nc1ccc(F)c(Cl)c1,100*,-4
NC(=O)C1CCN(C2CC(=O)N(c3cc(Cl)cc(Cl)c3)C2=O)CC1 (configuration not stated),-3,-3
Cc1cccc(NC(=O)Cn2ccc3c(=O)[nH]ccc32)c1C,13,54*
O=CN1CCn2c3c(c(=O)c4cc(C5CCCCC5)ccc42)CCC31 (configuration not stated),82*,10
COc1ccc(N2C(N)=C(C#N)C(c3ccc(F)cc3)C3=C2CC(C)(C)CC3=O)cc1 (configuration not stated),13,0
CCOc1ccc(C(=O)Nc2ccccc2N2CCOCC2)cc1Br,-10,-6
COc1cc(C(CC(=O)N2CCOCC2)c2c(OC)cc(OC)c3c(-c4ccccc4)cc(=O)oc23)cc(OC)c1OC (configuration not stated),47,-6
NS(=O)(=O)c1ccc(NC(=O)CSc2nnc(-c3ccco3)c(-c3ccco3)n2)cc1,40,-1
SMILES,mHTT CaM bind,Pf apPOL block
COC(=O)Oc1c(Br)cc2oc(=O)sc2c1[N+](=O)[O-],86*,0
COc1ccc(-c2oncc2-c2ccc3c(c2)OCCO3)c(O)c1,10,1
O=C(COc1ccc(F)cc1)N1CCC(n2nc(-c3ccsc3)ccc2=O)CC1,92*,-4
COc1ccc(C(=O)COc2ccc3c(c2)OC(=Cc2ccccc2OC)C3=O)cc1,0,-12
CC(=O)NC(c1ccc2c(c1)OCO2)c1cc(Cl)c2cccnc2c1O (configuration not stated),100*,-6
Cc1noc(C)c1S(=O)(=O)N1CCc2nc[nH]c2C1,8,-2
C[C@@]12CCC=C[C@H]1[C@H](c1ccc3ccccc3c1)N(Cc1ccccc1)C2=O,82*,-2
O=C(NC1CCCC1)N1CCN(Cc2nc3cccnc3n2-c2ccccc2)CC1,17,1
Cc1ccc(SCC(=O)Nc2ccc(F)cc2)cc1,x,-6
CCn1cc(-c2nc(C(=O)N3CCN(c4ccccc4)CC3)cs2)c2cccnc21,100*,-2
c1ccc(Nc2nc(-c3cccnc3)cs2)nc1,12,-5
O=C(Nc1nnc2ccccn12)c1ccc(F)cc1,24,-8
O=[N+]([O-])c1cc(C=Nc2c(-c3ccco3)nc3ccccn23)c(Cl)cc1Cl,23,6
Cc1ccc(CNC(=O)N2CCC(n3c(-c4ccoc4)nc4cccnc43)C2)cc1 (configuration not stated),64*,0
COc1ccccc1/C=C/C=C1\N=C(c2cccc([N+](=O)[O-])c2)OC1=O,7,-1
Cc1cccc(NC(=O)N2CCC(CCOc3cccnc3)CC2)c1,1,0
COc1ccc2cc(C(=O)N3CCc4c(c(C(=O)NCc5ccccc5)nn4C)C3)[nH]c2c1,37,-2
CC1(C)C(=O)C2(C(=O)O)CCC1C2 (configuration not stated),2,-4
O=C(Nc1ccc2c(c1)OCCO2)c1ccc(Br)cc1,96*,1
Cc1nn(C(C)(C)C)c(C)c1C#N,x,4
Cc1cccc(C(=O)NCC2CCCN(S(=O)(=O)c3ccc4c(c3)CCCC4)C2)c1 (configuration not stated),-3,-6
CC1CCN(C(=O)CC(C(=O)N2CCc3ccccc32)n2ccnc2)CC1 (configuration not stated),5,-9
CCc1ccc(-c2csc(N)n2)s1,38,-7
CC12CC(NC(=O)N1c1cccc(Cl)c1)c1cc(Cl)ccc1O2 (configuration not stated),8,-6
O=C(NCc1cc(-c2ccco2)on1)C1CC1,-13,-6
SMILES,mHTT CaM bind,Pf apPOL block
O=C(Oc1ccc2c3c(c(=O)oc2c1)CCCC3)c1ccc(Cl)cc1,-2,-3
O=C(Nc1ccc(Cl)cc1)/C(=C1\Nc2ccc([N+](=O)[O-])cc2N1)[N+](=O)[O-],5,1
COc1ccc(-c2csc(Nc3ncccc3C)n2)cc1C,26,5
CSc1cccc(NC(=O)CN2CCC3(CC2)N=C(c2ccc(C)cc2)C(=O)N3)c1,26,-3
Cc1nc2c(C(=O)NC(C)C)cnn2c(C)c1Cc1cccc(Cl)c1,70*,5
Cc1ccc(-c2csc(Nc3ccccn3)n2)c(C)c1,3,-1
CN(CC(=O)NCc1cccnc1)S(=O)(=O)c1ccc(Cl)cc1,2,-6
COc1ccc(C(Nc2ccccn2)c2ccc3cccnc3c2O)cc1OC (configuration not stated),100*,-4

# Screens: PubChem, University of Kansas High Throughput Screening Laboratory
